In PubChem BioAssay one finds growth inhibition, inhibition and outcome data, which are given here for 20 molecules.

Unmarked numbers belong to inactive results. For some of these results: Entries with a potency or affinity are not part of this list. Active and inactive are the calls of the source. Unless noted, the rule behind the calls is not given here.

A short description of assay [1]: antimalarial activity against Dd2 strain (AID 2302;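 active = growth inhibition above 50% at the single 2 µM test dose, taken to imply half-maximal potency below 2 µM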;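 note: 0% = DMSO untreated growth and 100% = chloroquine plus artemisinin killed control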). The following applies: P. falciparum Dd2 in RBCs, LDH growth readout, 72 h; at 2 µM; stronger effect = higher value.
The nature of assay [2]: HepG2 cytotoxicity, primary screen, cytotoxicity control for P. falciparum antimalarial project, cell-based, ATP luminescence (AID 2303;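 active = inhibition above 50%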;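 note: 0% = DMSO wells and 100% = digitonin-killed cells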). The following applies: HepG2 viability, 24-48 h, at 10 µM, stronger effect = higher value.
Assay [3] addresses L-lactate dehydrogenase (Plasmodium falciparum (isolate CDC / Honduras)) (UniProt Q27743). The assay can be described thus: PfLDH activity inhibition – cell lysate, 3D7 strain, counter-screen for P. falciparum growth inhibition project (AID 2304).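 Note: 0% = vehicle and 100% = reference inhibitor.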 The following applies: P. falciparum 3D7 crude extract, LDH APAD/NBT absorbance; at 2 µM; stronger effect = higher value. In general terms: The purpose of a counterscreen is to sort out artefacts and off-target activity.

The nature of assay [4]: inhibition of 3D7 malaria parasite growth – strain 3D7 (AID 2306).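 Note: 0% = DMSO wells and 100% = chloroquine plus artemisinin control wells.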 The following applies: P. falciparum 3D7 erythrocytic growth, LDH absorbance, 72 h; at 2 µM; stronger effect = higher value.
Assay [5] deals with Calcium-dependent protein kinase 1 (Plasmodium falciparum (isolate 3D7)) (UniProt P62344). The assay can be described thus: PfCDPK1 kinase inhibitors, biochemical, TCAMS library (AID 1159585; cut-off not given, nearly all actives have IC50 up to about 0.98 µM;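 note: inhibitors leave more ATP so luminescence rises with inhibition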). The following applies: recombinant PfCDPK1, Kinase-Glo ATP depletion luminescence. On the technique in general: In Kinase-Glo more light means more ATP remaining.
For assay [6], the target named is Plasmodium falciparum protein kinase 6 (PK6, PF3D7_1337100) (UniProt Q8IDW1). The assay can be described thus: PfPK6 kinase inhibitors, biochemical, TCAMS library (AID 1159586). The following applies: recombinant PfPK6, Kinase-Glo ATP depletion luminescence.
The target in assay [7] is Protein kinase 7 (PK7), Plasmodium falciparum 3D7 (PF3D7_0213400) (UniProt Q7YTF7). The assay can be described thus: inhibition of Plasmodium PK7 catalytic activity – biochemical, TCAMS antimalarial set, Kinase-Glo luminescence (AID 1159587). The following applies: recombinant PfPK7, Kinase-Glo ATP depletion luminescence.
The target in assay [8] is Calcium-dependent protein kinase 4 (Plasmodium falciparum (isolate 3D7)) (UniProt Q8IBS5). As to the kind of experiment: PfCDPK4 kinase inhibitors, biochemical, TCAMS library (AID 1159588; cut-off not given, nearly all actives have IC50 up to about 0.91 µM). The following applies: recombinant PfCDPK4, Kinase-Glo ATP depletion luminescence.
Sequence of Calcium-dependent protein kinase 4 (Plasmodium falciparum (isolate 3D7)) (Q8IBS5 whole entry, looked up): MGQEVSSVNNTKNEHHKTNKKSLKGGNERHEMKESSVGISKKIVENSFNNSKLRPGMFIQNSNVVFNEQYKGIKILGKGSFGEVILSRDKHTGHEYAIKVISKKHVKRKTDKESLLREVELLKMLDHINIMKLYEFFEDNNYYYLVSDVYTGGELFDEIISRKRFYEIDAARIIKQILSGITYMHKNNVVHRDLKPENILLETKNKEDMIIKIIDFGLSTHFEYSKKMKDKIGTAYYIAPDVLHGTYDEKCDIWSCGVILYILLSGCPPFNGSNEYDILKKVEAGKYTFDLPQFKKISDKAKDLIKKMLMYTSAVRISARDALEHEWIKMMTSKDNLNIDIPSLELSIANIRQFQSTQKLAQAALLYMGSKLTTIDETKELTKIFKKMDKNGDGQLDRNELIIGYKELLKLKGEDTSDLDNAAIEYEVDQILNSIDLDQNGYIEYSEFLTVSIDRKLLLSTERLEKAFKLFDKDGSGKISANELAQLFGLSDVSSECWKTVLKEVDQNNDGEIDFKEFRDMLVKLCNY

Sequence of L-lactate dehydrogenase (Plasmodium falciparum (isolate CDC / Honduras)) (Q27743 whole entry, looked up): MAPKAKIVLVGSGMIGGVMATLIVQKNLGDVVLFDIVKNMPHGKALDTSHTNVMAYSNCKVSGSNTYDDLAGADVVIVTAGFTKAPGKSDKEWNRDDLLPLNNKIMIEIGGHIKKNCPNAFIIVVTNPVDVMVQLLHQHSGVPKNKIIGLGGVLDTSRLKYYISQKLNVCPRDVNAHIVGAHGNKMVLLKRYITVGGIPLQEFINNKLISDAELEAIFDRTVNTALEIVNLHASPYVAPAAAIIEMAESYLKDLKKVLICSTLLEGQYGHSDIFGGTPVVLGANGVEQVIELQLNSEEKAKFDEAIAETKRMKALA
Sequence of Calcium-dependent protein kinase 1 (Plasmodium falciparum (isolate 3D7)) (P62344 whole entry, looked up): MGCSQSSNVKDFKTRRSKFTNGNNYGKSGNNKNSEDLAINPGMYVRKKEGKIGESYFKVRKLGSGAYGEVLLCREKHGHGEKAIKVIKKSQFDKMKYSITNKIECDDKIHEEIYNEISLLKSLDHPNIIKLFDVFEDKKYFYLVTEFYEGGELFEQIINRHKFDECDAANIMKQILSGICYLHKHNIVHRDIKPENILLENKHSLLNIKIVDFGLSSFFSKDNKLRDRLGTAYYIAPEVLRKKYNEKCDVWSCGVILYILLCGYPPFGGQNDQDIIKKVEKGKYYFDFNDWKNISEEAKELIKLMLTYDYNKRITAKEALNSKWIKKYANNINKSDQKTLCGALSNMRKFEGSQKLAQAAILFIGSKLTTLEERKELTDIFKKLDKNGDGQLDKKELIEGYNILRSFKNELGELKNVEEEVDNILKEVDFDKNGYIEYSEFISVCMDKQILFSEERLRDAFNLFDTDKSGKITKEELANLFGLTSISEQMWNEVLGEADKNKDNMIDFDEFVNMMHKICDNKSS
Sequence of Plasmodium falciparum protein kinase 6 (PK6, PF3D7_1337100) (Q8IDW1 1-305): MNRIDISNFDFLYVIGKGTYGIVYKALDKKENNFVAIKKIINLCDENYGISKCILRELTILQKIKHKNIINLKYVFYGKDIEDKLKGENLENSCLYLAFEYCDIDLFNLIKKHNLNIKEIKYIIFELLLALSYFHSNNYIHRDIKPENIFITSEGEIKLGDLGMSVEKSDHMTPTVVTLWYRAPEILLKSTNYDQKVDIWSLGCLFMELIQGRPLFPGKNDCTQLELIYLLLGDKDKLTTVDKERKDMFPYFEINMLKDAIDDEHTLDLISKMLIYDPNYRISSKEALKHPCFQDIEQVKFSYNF
Sequence of Protein kinase 7 (PK7), Plasmodium falciparum 3D7 (PF3D7_0213400) (Q7YTF7 1-343): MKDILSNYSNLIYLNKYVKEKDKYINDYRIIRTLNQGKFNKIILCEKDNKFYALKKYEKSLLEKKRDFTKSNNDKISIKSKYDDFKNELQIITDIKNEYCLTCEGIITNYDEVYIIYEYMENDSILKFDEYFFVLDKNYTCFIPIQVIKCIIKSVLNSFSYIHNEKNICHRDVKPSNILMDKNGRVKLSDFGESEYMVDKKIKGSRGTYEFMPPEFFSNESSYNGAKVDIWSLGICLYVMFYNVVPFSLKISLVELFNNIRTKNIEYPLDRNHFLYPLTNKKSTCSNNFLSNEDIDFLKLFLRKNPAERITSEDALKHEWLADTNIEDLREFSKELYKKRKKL

Take `Cc1cc(NN=Cc2ccc(F)cc2)c2ccc(C(F)(F)F)cc2n1`: the growth inhibition is 24% in assay [1] and 95% (active) in assay [4]. The inhibition (as a rule, the relative decrease from the control value, in per cent) in assay [2] was 4%; in assay [3] it was -2%. In addition, the result in assay [5], in assay [6], in assay [7] and in assay [8] was inactive.

Regarding `COC(=O)c1ccc(OCC(O)CO)cc1O` (stereo not given), the growth inhibition in assay [1] is 23%; in assay [4] it was 101% (active). Moreover, the results for the inhibition in assay [2] and in assay [3] were 4% and 5%, respectively. The result in assay [5], in assay [6], in assay [7] and in assay [8] was inactive.

Consider `O=C(NCCN1CCOCC1)c1ccc(-c2ccc(CNCCCc3ccccc3)cc2)nc1`, for which the growth inhibition is 10% in assay [1] and 97% (active) in assay [4]. The results for the inhibition in assay [2] and in assay [3] were -11% and -1%, respectively. Besides, the outcome in assay [5], in assay [6], in assay [7] and in assay [8] was inactive.

For `N#Cc1ccc2c(c1)CCN(CCC1CCC(NC(=O)c3ccc(-c4ccccc4)s3)CC1)CC2` (stereo not given), the growth inhibition was 36% in assay [1] and 99% (active) in assay [4]. In addition, the inhibition in assay [2] was 6%; in assay [3], 0%. Further, the outcome in assay [5], in assay [6], in assay [7] and in assay [8] was inactive.

For `Cc1cc(-c2ccc(NC(=O)N3CCc4cc(Br)c(N5CCN(C)CC5)cc43)cc2)cc(C)n1`, the growth inhibition in assay [1] was 4%; in assay [4] it was 92% (active). The inhibition in assay [2] is 29%; in assay [3], -2%. In addition, the result in assay [5], in assay [6], in assay [7] and in assay [8] was inactive.

Turning to `Cc1cccc(-n2c(=O)c3c4c(sc3n3c(SCCC(C)C)nnc23)CCCC4)c1`, the growth inhibition in assay [1] was 8%; in assay [4], 90% (active). Further, the inhibition in assay [2] is -2%; in assay [3] it was -4%. The result in assay [5], in assay [6], in assay [7] and in assay [8] was inactive.

Take `O=C(Nc1ccc(Cl)cc1)Nc1cccc(-c2cccc(-c3nc4ccccc4[nH]3)c2)c1`: the growth inhibition in assay [1] was 56% (active); in assay [4] it was 100% (active). Besides, the inhibition is 70% (active) in assay [2] and 0% in assay [3]. For the same molecule, the outcome in assay [5], in assay [6], in assay [7] and in assay [8] was inactive.

`CC(=O)Nc1nc(-c2ccccc2)[nH]c1C(N)=O`: the growth inhibition is -2% in assay [1] and 99% (active) in assay [4]. In addition, the inhibition in assay [2] was 10%; in assay [3], 4%. Moreover, the outcome in assay [5], in assay [6], in assay [7] and in assay [8] was inactive.

Take `O=C(NC1CCC(CCN2Cc3ccc(Br)cc3C2)CC1)c1cccc(-c2cccnc2)c1` (stereo not given): the growth inhibition in assay [1] is 73% (active); in assay [4], 99% (active). The inhibition in assay [2] was 14%; in assay [3], 5%. The result in assay [5], in assay [6], in assay [7] and in assay [8] was inactive.

In the case of `CC(C)(C)N1CCC(N(Cc2ccc(-c3ccc(C(F)(F)F)cc3)cc2)C(=O)Cn2c(CCc3cccc(F)c3F)cc(=O)c3cccnc32)CC1`, the growth inhibition in assay [1] is 63% (active); in assay [4], 102% (active). In addition, the figures for the inhibition in assay [2] and in assay [3] were 100% (active) and -1%, respectively. In addition, the outcome in assay [5], in assay [6], in assay [7] and in assay [8] was inactive.

In the case of `c1ccc2c(C3CCN(CCCCOc4ccc5c(c4)CCN(CC4CC4)CC5)CC3)c[nH]c2c1`, the growth inhibition in assay [1] is 97% (active); in assay [4] it was 99% (active). For the same molecule, the inhibition was 74% (active) in assay [2] and -8% in assay [3]. The result in assay [5], in assay [6], in assay [7] and in assay [8] was inactive.

Turning to `O=C(Cc1cccc2ccccc12)N1CCc2cc3nccc(N4CCN5CCC[C@H]5C4)c3cc21`, the growth inhibition in assay [1] is 99% (active); in assay [4], 101% (active). In addition, the results for the inhibition in assay [2] and in assay [3] were 3% and 2%, respectively. In addition, the result in assay [5], in assay [6], in assay [7] and in assay [8] was inactive.

As to `COc1ccc(OCCCN2CCCCC2)cc1S(=O)(=O)c1ccc(OCc2ccc(C(F)(F)F)cc2)cc1`, the growth inhibition was 8% in assay [1] and 94% (active) in assay [4]. Also, the inhibition in assay [2] is 52% (active); in assay [3] it was -2%. Also, the outcome in assay [5], in assay [6], in assay [7] and in assay [8] was inactive.

As for `Cc1cc(-c2cnc(N)c(-c3ccc(N4CCN(C)CC4)nc3)c2)cc(C)c1O`, the growth inhibition in assay [1] is 33%; in assay [4] it was 91% (active). Further, the inhibition in assay [2] is -12%; in assay [3], 7%. The outcome in assay [5], in assay [6], in assay [7] and in assay [8] was inactive.

Consider `O=C(NCCCCN1CCC(c2ccc3c(c2OCCN2CCCC2=O)CCCC3)CC1)c1ccc(-c2ccc(C(F)(F)F)cc2)cc1`, for which the growth inhibition in assay [1] is 1%; in assay [4], 88% (active). Further, the figures for the inhibition in assay [2] and in assay [3] were 56% (active) and 1%, respectively. For the same molecule, the outcome in assay [5], in assay [6], in assay [7] and in assay [8] was inactive.

With `CCCCNCc1ccc(-c2nc(CN(C(=O)Nc3cc([N+](=O)[O-])ccc3F)C3Cc4ccccc4C3)cs2)cc1`, the growth inhibition in assay [1] is 13%; in assay [4], 87% (active). Moreover, the inhibition in assay [2] was 15%; in assay [3] it was -2%. For the same molecule, the result in assay [5], in assay [6], in assay [7] and in assay [8] was inactive.

For the molecule `Cc1cc(Nc2nc(NCc3cccnc3)nc3ccccc23)n[nH]1`, the growth inhibition was 33% in assay [1] and 101% (active) in assay [4]. Moreover, the inhibition is 11% in assay [2] and 1% in assay [3]. In addition, the result in assay [5], in assay [6], in assay [7] and in assay [8] was inactive.

In the case of `C[C@@H]1CN(C(c2cccc(O)c2)c2cccc(C(=O)N(C)c3cccc(F)c3)c2)[C@@H](C)CN1C(c1cccc(O)c1)c1cccc(C(=O)N(C)c2cccc(F)c2)c1` (stereo not given in full), the growth inhibition in assay [1] is 85% (active); in assay [4], 91% (active). In addition, the inhibition in assay [2] and in assay [3] was 0% in each case. In addition, the result in assay [5], in assay [6], in assay [7] and in assay [8] was inactive.

With `CN1CCN(CCCN(C(=O)Nc2cc(C(F)(F)F)cc(C(F)(F)F)c2)c2ccccc2Cc2ccccc2)CC1`, the figures for the growth inhibition in assay [1] and in assay [4] were 92% (active) and 89% (active), respectively. The inhibition in assay [2] was 35%; in assay [3], 0%. Besides, the result in assay [5], in assay [6], in assay [7] and in assay [8] was inactive.

For `Cc1c(CNCCCNc2nc3ccncc3[nH]2)sc(Br)c1Br`, the growth inhibition was 1% in assay [1] and 87% (active) in assay [4]. The inhibition was -10% in assay [2] and 3% in assay [3]. For the same molecule, the result in assay [5], in assay [6], in assay [7] and in assay [8] was inactive.
